PubChem BioAssay AID493005 (National Center for Advancing Translational Sciences (NCATS), 2010)
In all, about 340,000 compounds went through this assay and fewer than 10 were called active. Calls follow the shape of the dose curve; as a rule, active = well fitted inhibition curve with a large enough effect in the main read-out, with a control signal flat (not every such curve was filed as active); inconclusive = small, poorly fitted or top-dose-only effect, or effect the other way, or a change in a side signal; inactive = no such curve, though single readings can be large or run the other way. These entries were drawn from the full list.

target: Tumor susceptibility gene 101 protein (Homo sapiens) (UniProt Q99816); assay: qHTS Assay for Iinhibitors of HIV-1 Budding by Blocking the Interaction of PTAP/TSG101; conditions: Fluorescence polarization, FITC-PTAP peptide / Tsg101 binding; series mostly up to 115 µM; activity change, negative = inhibition: at the top concentration; also: % of control where 0% means no effect
Sequence (Q99816 whole entry, looked up): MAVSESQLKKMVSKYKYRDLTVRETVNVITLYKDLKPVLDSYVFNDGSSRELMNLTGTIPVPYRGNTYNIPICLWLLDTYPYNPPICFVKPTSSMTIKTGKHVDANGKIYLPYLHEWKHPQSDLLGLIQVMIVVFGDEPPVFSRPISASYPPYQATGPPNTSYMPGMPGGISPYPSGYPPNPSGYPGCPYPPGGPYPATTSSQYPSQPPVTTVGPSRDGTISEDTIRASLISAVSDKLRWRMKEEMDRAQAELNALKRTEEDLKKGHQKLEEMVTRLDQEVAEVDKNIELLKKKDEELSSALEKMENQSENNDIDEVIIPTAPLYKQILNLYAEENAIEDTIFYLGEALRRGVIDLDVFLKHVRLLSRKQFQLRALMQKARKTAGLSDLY
From the text: NIH Molecular Libraries Probe Production Network [MLPCN] NIH Chemical Genomics Center [NCGC] MLPCN Grant: 1 R03 MH087464-01A1 PI Name: Dr. Eric Freed, NCI NCGC Assay Overview: Stages of the HIV-1 replication cycle, specifically virus assembly and release, provide underexploited targets for the development of novel antiviral inhibitors. The late stages of HIV-1 replication are mediated by the Gag precursor protein, Pr55Gag. Expression of Pr55Gag is both necessary and sufficient for the production of virus-like particles from Gag-expressing cells. The Gag protein hijacks key host proteins involved in endocytic machinery of the host cell to promote endosomal processing and viral budding. The budding process requires a direct interaction between a […] (PTAP) motif in the p6 domain of Gag and the cellular endosomal sorting protein known as Tsg101. In this way, the Gag PTAP motif promotes the host cells to recruit viral particles to the plasma membrane where the new viral particles are released, effectively turning the host cells into viral factories. A fluorescence anisotropy assay has been developed to quantitatively measure the PTAP-Tsg101 interaction which can be used to screen for inhibitors of this interaction.
NCGC Assay Protocol Summary: Two uL of the Tsg101 binding domain in buffer (10 mM HEPES pH 7.5; 0.15 M NaCl, 0.01% Tween 20; 3 mM EDTA;0.1 mM TCEP) was dispensed into Greiner black MB 1536-well plates (final concentration 10 uM). Then, 23 nL of compounds or DMSO were delivered to each well using a pin tool. Finally, 2 uL of a FITC-labeled peptide containing the PTAP motif (1) in the same buffer was dispensed (50 nM final concentration) and the binding was allowed to proceed for 20 min. at r.t. Fluorescent polarization was determined using FITC excitation and polarized emission filters on a Perkin Elmer Viewlux. Keywords: Tsg101, PTAP, Gag, HIV, fluorescent polarization, MLSMR, MLPCN, NIH Roadmap, qHTS, NCGC

Activity change, negative = inhibition, inactive:
Cc1nc2ccc(N)nc2nc1C -0.53%
C/C(=N\NC(=O)OC(C)(C)C)c1ccc[nH]1 -1.18%
O=C(CCN1C(=O)[C@H]2CC=CC[C@H]2C1=O)NCc1nc(-c2ccccc2)no1 -6.22%
CCc1nnc(NC(=O)CSc2nnc(COc3ccc(C#N)cc3)n2-c2ccccc2)s1 -10.6%
CCN(CCn1cccn1)Cc1cn[nH]c1-c1ccc(OC)cc1F 0.565%
CC1CN(Cc2nc3c(c(=O)n(C)c(=O)n3C)n2Cc2cccc(Cl)c2)CC(C)O1 (stereo not given) -3.91%
O=C(c1ccc(C(F)(F)F)cc1)C1CCCN(C(=O)c2csnn2)C1 (stereo not given) -0.106%
CN1CCC(N(C)C(=O)c2ccc(Cl)c(S(=O)(=O)Nc3ccc(Cl)cc3)c2)CC1 -3.3%
O=C(C[C@H]1C/C=C\C[C@@H](NC(=O)OCC2c3ccccc3-c3ccccc32)C(=O)O[C@@H](c2ccccc2)CNC1=O)N[C@H](CO)Cc1ccccc1 -5.62%
COc1cc(/C=C/c2ccc(/C=C/c3cc(OC)c(OC)c(OC)c3)cc2)cc(OC)c1OC -1.32%
CCOC(=O)c1ccc2[nH]c3c(c2c1)CCCC3NC=O (stereo not given) -3.47%
CCN1CCN(C(=O)Cn2nc(C)n3c(cc4c(OC)cccc43)c2=O)CC1 -6.31%
O=C(NCc1nnc(SCC(=O)N2CCC(Cc3ccccc3)CC2)o1)c1ccco1 -0.997%
CCN(CC)S(=O)(=O)c1ccc2[nH]c(=O)cc(C(=O)N(C)C3CCS(=O)(=O)C3)c2c1 (stereo not given) -4.05%
O=C(C1CCCO1)N(c1ccc(F)cc1)C1C=CS(=O)(=O)C1 (stereo not given) 0.363%
O=C(NCc1ccccc1)c1cccc(NC(=O)C2CCCCC2)c1 -6.8%
c1ccc(-c2nccc(-c3ccc(-n4cnc5ccccc54)cc3)n2)nc1 -1.99%
CCC(C)Sc1nc(C)nc2c1c(=O)n(C)c(=O)n2C (stereo not given) 0.253%
CCN(CC)C(=O)CSc1nc2ccccc2n1CC(=O)N1CCN(c2ccccc2OC)CC1 0.875%
CCOc1ccccc1NC(=S)C(=C([O-])c1ccc2c(c1)OCCO2)[n+]1ccc(CC)cc1 3.72%
O=C(CSc1nnc(-c2cccs2)n1Cc1ccco1)c1ccc2c(c1)OCO2 -3.06%
COC(=O)c1ccc(NC(=O)CSc2nncc3ccc(OC)c(OC)c23)cc1 -2.76%
Cc1noc(C)c1C(=O)NCCc1ccc(S(N)(=O)=O)cc1 -0.805%
O=C(CN1CCN(c2ccc(O)cc2)CC1)Nc1ccc(-c2ccccc2)cc1 -0.657%
CCN(C(=O)COC(=O)c1c(C)nn(-c2ccccc2)c1Cl)c1c(N)n(Cc2ccccc2)c(=O)[nH]c1=O -1.46%
COc1cccc(-c2nn(-c3ccccc3)cc2/C=C(\C#N)C(=O)NCCCn2ccnc2)c1 -4.69%
Nc1c(-c2cccc(Cl)c2)cnn1-c1cccc([N+](=O)[O-])c1 -1.6%
COc1ccc(CN2C(=O)CC(Cc3ccc(C)cc3)C2=O)cc1OC (stereo not given) 0.513%
C/C(=N\N=C(N)N)c1ccc(Cl)cc1 -1.16%
CC(C)Oc1ccc(C2NC(=O)NC2=O)cc1 (stereo not given) -6.43%
COC(=O)C1(S(=O)(=O)C2(C(=O)OC)CCCC2)CCCC1 0.594%
C=CCOC(=O)C1=C(C)N=C2SCCC(=O)N2C1/C=C/c1ccccc1OC (stereo not given) -5.89%
Cc1ccc(N(C(=O)CC2NC(=O)NC2=O)C2(C(=O)NC3CCCC3)CCCCC2)cc1 (stereo not given) -3.36%
O=S(=O)(NCCS(=O)(=O)N1CCN(c2ccccc2)CC1)c1ccc(F)cc1 -5.23%
Fc1ccc(-n2c(Cc3ccccc3)nnc2SCc2nc(-c3ccc(Cl)cc3)no2)cc1 -5.49%
N/C(=N\OC(=O)CCc1ccccc1)c1ccc(Cl)cc1 -1.88%
O=C(CN1CCN(Cc2ccccc2)CC1)NC(c1ccccc1)c1ccccc1 -0.0932%
O=C(O)c1[nH]c2ccccc2c1C(c1cccc(O)c1)c1c(C(=O)O)[nH]c2ccccc12 -5.64%
COCCCNCC(=O)Nc1sc(C)c(C)c1C(=O)OC 0%
CCn1c(SCC(=O)NC2=NCCS2)nnc1C(C)NC(=O)c1ccccc1F (stereo not given) -2.35%
Cc1ncc([N+](=O)[O-])n1CCOC(=O)c1ccc(Br)cc1 -6.42%
CC(C)(C)C(=O)Nc1cccc(-c2ccc[nH]2)n1 -4.49%
O=C(C/C(=N\NC(=O)c1ccccc1Br)C(F)(F)F)c1cccs1 -4.3%
COC(=O)[C@@]12CCCN1[C@H](c1ccc(-c3ccc(F)cc3)c(OC)c1)[C@H]1C(=O)N(C)C(=O)[C@H]12 -0.523%
C=C1c2c(Cl)ccc(O)c2C(O)=C2C(=O)[C@]3(O)C(O)=C(C(N)=O)C(=O)[C@@H](N(C)C)[C@@H]3[C@@H](O)C12 (stereo not given in full) -1.33%
Cc1ccc(C)c(OCCC(=O)OCC(=O)NC(=O)NCc2ccccc2)c1 -1.56%
COc1ccc(NC(=O)CSc2ccc(-c3ccco3)nn2)c(OC)c1 -8.49%
COC(=O)[C@]1(C)CCC[C@@]2(C)C3CC[C@]4(OC(C)=O)C[C@@]3(CCC21)CC4=NO (stereo not given in full) -6.61%
COc1ccc(C(=O)CCc2ccccc2O)c(OC)c1 0.644%
Cc1ccc(CNC(=O)CCC(=O)N2CC(C)Sc3ccccc32)cc1 (stereo not given) -0.171%
Cc1cc(C)cc(NC(=O)N2CCC(NC(=O)c3ccc(F)cc3)CC2)c1 -0.34%
Cc1ccc(CCCOC(=O)C[N+]2(C)CCCCC2)cc1 -0.238%
Cc1noc(C)c1S(=O)(=O)N1CCCC(C(=O)Nc2nccs2)C1 (stereo not given) -2.7%
CCCCNC1(C#N)CCN(Cc2ccccc2)CC1 -0.662%
O=C(NNC(=S)NCCCN1CCOCC1)c1ccncc1 -0.889%
CCOc1cc(CN2CCCC(CO)(Cc3ccc(F)cc3F)C2)ccc1OC (stereo not given) -0.505%
Cc1ccc2c(C)c(C(=O)N(C)CCC3CCCCO3)oc2c1C (stereo not given) -7.71%
CN(C)C(=O)c1ccc2c(c1)C1C3CCC(C3)C1C(c1ccccc1)N2 (stereo not given) -5.45%
O=C(CCC1CCCC1)N=C1SC2CS(=O)(=O)CC2N1Cc1ccccc1 (stereo not given) -1.15%
Cc1ccc(CN(N=Nc2nonc2N)c2nonc2N)c(C)c1 -0.109%
Cc1ccc(C(=O)O)cc1N1C(=O)CCCC1=O -3.92%
Cc1ccc(CN2CCN(c3ccccc3Cl)CC2)o1 -5.99%
CCCC(=O)Nc1nnc(CC(=O)OCC)s1 0.641%
COc1ccc(CCNCc2c(-c3ccccc3)n(C)c3ccccc23)cc1 -3.78%
COc1ccc(F)cc1S(=O)(=O)N1CCCCC1 -9.49%
O=[N+]([O-])c1ccc(C=Nc2ccc(Cl)cc2Cl)s1 -15%
CCOC(=O)c1nnn(-c2nonc2-n2cccc2)c1CN1CCC(C(=O)OCC)CC1 -0.451%
C=CCc1cccc2cc(C(=O)Nc3ccc(NC(C)=O)cc3)c(=O)oc12 1.25%
CCOC(=O)[C@@H]1[C@H]2COc3cc(OC)ccc3[C@H]2N2C(=O)N(c3ccc(F)cc3)C(=O)[C@]12C 0.494%
O=C(Cc1ccccc1)Nc1c(Cl)ccc2nsnc12 0.701%
CC(=O)c1ccc(NC(=O)C2CC(=O)Nc3nc4ccccc4n32)cc1 (stereo not given) 0.727%
CCOc1ccc(NC(=O)C/C(C)=N/NC(=O)Cc2cccs2)cc1 -5.5%
CN(CC(=O)NCCN1CCOCC1)S(=O)(=O)c1ccc(F)cc1 -0.493%
C/C(=N\NC(=O)CCn1nc(C)cc1C)C(C)(C)C -0.95%
O=C(Cc1ccc(NC(=O)C2CCCN(C(=O)CCc3ccccc3)C2)cc1)Nc1ccc(C(=O)N2CCOCC2)cc1 (stereo not given) -0.0955%
COc1ccc(-c2nc3c(s2)CCc2onc(-c4ccc(OC)cc4)c2-3)cc1 -0.28%
CC(=O)Nc1ccc(S(=O)(=O)N(CCc2ccccc2)CC(=O)N/N=C/c2ccc(C(=O)O)cc2)cc1 -6.47%
COc1cc(Cl)ccc1OCc1cc(C(=O)N(C)CCc2c(C)n[nH]c2C)no1 0.863%
CC(C)C[C@H](NC(=O)C1CC(=O)N(c2ccc3c(c2)OCCO3)C1)C(=O)NC1CCCC1 (stereo not given in full) 2.95%
COc1ccc(Cl)cc1NC(=O)CN(C)C(=O)CCCc1c[nH]c2ccccc12 -4.62%
CC(C)CC(CC(C)C)=NNC(=O)c1ccc(CSc2nncn2C)cc1 -0.775%
O=C(c1cc(-c2ccco2)nc2ccccc12)N(Cc1nnc(-c2ccc(Cl)cc2)o1)C1CC1 0.193%
CN(CC(=O)Nc1ccc(Cl)c(C(F)(F)F)c1)C(=O)CCC(=O)c1ccccc1 -4.75%
Cn1ncc(N2CCN(S(=O)(=O)c3ccc(Br)cc3)CC2)c(Cl)c1=O 1.01%
CC(C)OP(=O)(OC(C)C)C(Nc1ccccc1)c1cccc([N+](=O)[O-])c1 (stereo not given) -3.25%
CC(=O)N(c1ccc2oc(=O)sc2c1)S(=O)(=O)c1ccc(C)cc1 -5.77%
Clc1ccc(C[n+]2cc(-c3ccc(Cl)cc3)n3c2CCC3)cc1 0.956%
COC(=O)[C@@H]1C[C@@]2(O)[C@@H](O)[C@@H](O)[C@@H](O)C[C@H]2N1Cc1ccc(C)s1 0.0295%
COc1ccccc1NS(=O)(=O)c1ccc(C)c(C(=O)NNC(=O)c2csc(N3CCOCC3)n2)c1 -8.59%
CC(=O)OC1CCC2C3CCC4=C(CC(F)C(=O)C4)C3CCC12C (stereo not given) 0.416%
Cc1ccc(S(=O)(=O)N2CCCC2C(=O)NCc2ccco2)cc1 (stereo not given) -4.52%
CS(=O)(=O)N1CCCC(C(=O)N2CCOCC2)C1 (stereo not given) -5.04%
CCCN1C(=O)C(NC(C)=O)c2cc(OC)ccc21 (stereo not given) -3.66%
O=C(NC1CCCC1)C(c1ccc(N2CCOCC2)cc1)N(C(=O)c1ccco1)c1ccccc1F (stereo not given) 1.97%
O=C(Nc1ccccc1-c1nnn(CC(=O)N2CCCc3ccccc32)n1)c1cccc(Cl)c1 -0.614%
CC(C)C(O)C1CCN(Cc2nc(Cc3ccccc3Cl)no2)CC1 (stereo not given) 0.208%
O=C(Nc1ccc2c(c1)nc1n2CCCCC1)c1cc(S(=O)(=O)N2CCOCC2)ccc1Cl -2.8%
C=CCn1c(COc2ccc(F)cc2)nnc1SCC(=O)Nc1cccc(S(N)(=O)=O)c1 0.597%
CCc1c(O)nc(SCC(=O)Nc2ccccc2)n(C(C)CC)c1=O (stereo not given) -0.227%
COc1cc(OC)cc(C(=O)NNC(=O)Cc2cccs2)c1 -8.25%
